Experimental data: PubChem BioAssay AID588358 (NMMLSC, 2011)
Values joined by “and” are separate entries in the source; they are usually repeats but may differ in a detail not shown here. Equal values may be shown once. Among all 310,000 compounds or so, about 1,500 (0.48%) were called active.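 The calls were made as follows: active = binding more than 3 SD below its plate's average and above zero; inconclusive = below that plate limit but binding exactly zero; inactive = the rest.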 The full list was thinned out, with actives kept by preference.

What follows are compounds tested against Desmoglein-3 (Homo sapiens) (UniProt P32926) (assay: inhibitors of pemphigus antibody binding to DSG3, primary screen, biochemical, bead-based, flow cytometry, scFv-GFP (AID 588358;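 also: hits lower antibody fragment binding to DSG3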)). Settings: DSG3-coupled beads, scFv-anti-DSG3-GFP binding, at 10 µM, stronger effect = lower value.
Sequence of Desmoglein-3 (Homo sapiens) (P32926 whole entry, looked up, the tested form may be a part): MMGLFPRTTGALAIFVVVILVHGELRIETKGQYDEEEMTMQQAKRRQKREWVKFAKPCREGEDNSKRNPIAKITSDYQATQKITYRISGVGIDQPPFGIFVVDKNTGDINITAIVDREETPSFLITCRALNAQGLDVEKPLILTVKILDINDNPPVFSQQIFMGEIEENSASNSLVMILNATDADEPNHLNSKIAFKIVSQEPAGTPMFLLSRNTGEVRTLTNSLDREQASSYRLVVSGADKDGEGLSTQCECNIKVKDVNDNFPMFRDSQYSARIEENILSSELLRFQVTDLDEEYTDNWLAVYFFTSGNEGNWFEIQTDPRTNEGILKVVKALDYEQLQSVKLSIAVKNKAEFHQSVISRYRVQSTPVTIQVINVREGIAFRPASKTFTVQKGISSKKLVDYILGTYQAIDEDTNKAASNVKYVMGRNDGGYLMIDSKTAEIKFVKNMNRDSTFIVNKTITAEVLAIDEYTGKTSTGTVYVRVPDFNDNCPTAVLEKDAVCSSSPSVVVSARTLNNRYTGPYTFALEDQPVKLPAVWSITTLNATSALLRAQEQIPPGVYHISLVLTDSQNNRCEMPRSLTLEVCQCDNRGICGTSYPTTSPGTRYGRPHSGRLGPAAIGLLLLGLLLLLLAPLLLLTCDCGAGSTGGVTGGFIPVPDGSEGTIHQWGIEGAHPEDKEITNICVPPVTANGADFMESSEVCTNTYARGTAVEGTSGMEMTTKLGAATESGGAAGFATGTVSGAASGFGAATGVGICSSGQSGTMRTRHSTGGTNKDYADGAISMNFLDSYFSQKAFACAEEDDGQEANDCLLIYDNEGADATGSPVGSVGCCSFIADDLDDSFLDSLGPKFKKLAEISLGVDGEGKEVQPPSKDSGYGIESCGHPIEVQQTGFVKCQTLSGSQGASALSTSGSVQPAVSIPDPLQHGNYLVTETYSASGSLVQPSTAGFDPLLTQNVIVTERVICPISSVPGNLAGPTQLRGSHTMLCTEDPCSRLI
With `Nc1nc(SCC(=O)N2CCN(S(=O)(=O)c3ccc(Cl)cc3)CC2)n[nH]1` the binding (percent of control) was 104% (inactive).
With `CCCCN1C[C@H](c2ccc(Br)cc2)[C@@H](CC(=O)Nc2ccc(Br)cc2)C1=O` the binding (percent of control) was 102% (inactive).
With `CC(C)(C)C(=O)OCc1nc(-c2ccc(O)c(O)c2)cs1` the binding (percent of control) was 103% (inactive).
In the case of `COC(=O)[C@H]1C[C@H](OC(=O)NCc2ccccc2)[C@@]2(O)CN(S(=O)(=O)c3ccc(C)cc3)CC2[C@H]1C(=O)OC` (stereo not given in full), the binding (percent of control) is reported as 110% (inactive).
`CC(=O)Nc1cccc(Nc2nc(-c3cccs3)nc3ccccc23)c1` was tested, and the binding (percent of control) was 64.6% (active).
With `COc1ccc(/C=C2\SC(=S)N(CCCC(=O)NC3CCCC3)C2=O)cc1OC` the binding (percent of control) was 109% (inactive).
For `CO/N=C(\C(=O)N[C@@H]1C(=O)N2C(C(=O)O)=C(COC(C)=O)CS[C@H]12)c1csc(N)n1` (stereo in doubt), the binding (percent of control) was 100% (inactive) and 106% (inactive).
In the case of `COc1cc(C(=O)N2CCOC23CCN(Cc2ccccc2)CC3)cc(OC)c1OC`, the binding (percent of control) is reported as 108% (inactive).
For `Cc1coc2c(O)cc3c(c12)OC1(N2CCCCC2)C(=O)NCCCC31` (stereo not given), the binding (percent of control) was 62.7% (active).
In the case of `COc1ccc(NC(=O)CSc2nnnn2-c2cccc(OC)c2)cc1`, the binding (percent of control) is reported as 92.2% (inactive).
With `CC(C)N=C1CCCC1C(=S)SSC(=S)C1CCCC1=NC(C)C` (stereo not given) the binding (percent of control) was 102% (inactive).
`O=C(CSc1ccc([N+](=O)[O-])cn1)Nc1ccc(N2CCOCC2)cc1` was tested, and the binding (percent of control) was 96.9% (inactive).
With `COc1ccc2nc(-c3ccccn3)ccc2c1` the binding (percent of control) was 101% (inactive).
In the case of `C=CCN(CC=C)S(=O)(=O)c1ccc(C(=O)Nc2sc3c(c2C(N)=O)CCCCC3)cc1`, the binding (percent of control) is reported as 110% (inactive).
`COc1ccc(-c2noc(COc3ccc(Cl)c(C)c3)n2)cc1` was tested, and the binding (percent of control) was 66.6% (active).
For `C[C@H]1CN([C@@H](C)CO)C(=O)CCCn2nncc2CO[C@@H]1CN(C)Cc1ccc(Oc2ccccc2)cc1`, the binding (percent of control) was 101% (inactive).
`CC(C)CCC(=O)Nc1cc(S(=O)(=O)N2CCOCC2)ccc1N1CCCC1` was tested, and the binding (percent of control) was 104% (inactive).
For `CCN(CC)CCn1cnc2c1c(=O)[nH]c(=O)n2Cc1ccccc1`, the binding (percent of control) was 65.2% (active).
For `Cc1ccc(-c2nc(C#N)c(NCCCn3ccnc3)o2)cc1`, the binding (percent of control) was 66.2% (active).
With `Cc1ccc(C(=O)NC(C)C(c2cccs2)N2CCOCC2)cc1C` (stereo not given) the binding (percent of control) was 92.7% (inactive).
With `Cc1cccc(N2CCN(S(=O)(=O)c3ccc(-c4cc(C)no4)s3)CC2C)c1` (stereo not given) the binding (percent of control) was 96.5% (inactive).
With `C#CCOc1ccc(/C=C2/C(=O)NN(c3ccccc3)C2=O)cc1OC` the binding (percent of control) was 81.6% (active).
For `O=C1CCC(C(=O)N2CCCCO2)CN1Cc1cccc(C(F)(F)F)c1` (stereo not given), the binding (percent of control) was 90.7% (active).
For `CN(Cc1ccccc1)C(=O)CCC1CCN(C(=O)c2ccco2)CC1`, the binding (percent of control) was 91.8% (inactive).
For `COCCCN1C(=O)C(CC(=O)NCc2cccs2)CC(C(=O)N2CCOCC2)=C1C` (stereo not given), the binding (percent of control) was 99.9% (inactive).
`CN(CC(=O)Nc1ccc(N2CCOCC2)cc1)CC(=O)Nc1ccccc1[N+](=O)[O-]` was tested, and the binding (percent of control) was 116% (inactive).
`C#Cc1cc(N2CCN(C(=O)c3ccoc3)CC2)n2nc(-c3cccc(Cl)c3)cc2n1` was tested, and the binding (percent of control) was 96% (inactive).
In the case of `Cc1cc2nc3c(=O)n(Cc4ccccc4)c(=O)[nH]c3nc2cc1N`, the binding (percent of control) is reported as 99.2% (inactive).
With `CCOC(=O)c1cc(-c2sc(NC(=O)c3ccccc3)nc2C)n(-c2ccc(Br)cc2)n1` the binding (percent of control) was 102% (inactive).
In the case of `Cc1ccc(-c2ccc(/C=N/NC(=O)CN3CCOCC3)o2)cc1[N+](=O)[O-]`, the binding (percent of control) is reported as 101% (inactive).
With `COc1ccc(Cl)cc1NC(=O)CN(C)C(=O)c1cn(-c2ccccc2)nc1-c1cccs1` the binding (percent of control) was 112% (inactive).
For `O=S(=O)(c1ccc(Br)cc1)c1nc(-c2ccccc2)oc1NCc1cccnc1`, the binding (percent of control) was 78.8% (inactive).
For `O=C(c1cc(-c2ccc(O)cc2)on1)N1CCOCC1`, the binding (percent of control) was 104% (inactive).
With `COc1cc2c(=O)n(C)c3ccccc3c2cc1OC` the binding (percent of control) was 103% (inactive).
In the case of `O=C(COC(=O)CCc1c[nH]c2ccccc12)Nc1cccc(Cl)c1`, the binding (percent of control) is reported as 102% (inactive).
`CN1CCN(c2ccncc2S(=O)(=O)N2CCCC2)CC1` was tested, and the binding (percent of control) was 102% (inactive).
`C=CCOc1cccc(C2C(C(=O)c3ccc(C)o3)=C(O)C(=O)N2CCN2CCOCC2)c1` (stereo not given) was tested, and the binding (percent of control) was 102% (inactive).
`COc1cccc(/C=N/NC(=O)C(=O)N2CCCC2)c1` was tested, and the binding (percent of control) was 102% (inactive).
In the case of `CC(=O)Nc1c(-c2ccc(C)cc2)nc2ccc(Cl)cn12`, the binding (percent of control) is reported as 98.5% (inactive).
With `Cc1cc2cc(CNC(=O)c3ccc(S(=O)(=O)N4CCOCC4)cc3)ccc2[nH]1` the binding (percent of control) was 95.4% (inactive).
For `CCOc1cc(/C=N/NC(=O)c2c(C)nc3ccc(Cl)cn23)ccc1O`, the binding (percent of control) was 108% (inactive).
With `CNS(=O)(=O)c1ccc(NC(=O)Nc2ccc3c(c2)OCO3)cc1` the binding (percent of control) was 66.6% (active).
`COc1ccc(OC)c(C(=O)NC2CCCc3c2cnn3-c2cc(C)cc(C)c2)c1` (stereo not given) was tested, and the binding (percent of control) was 96.8% (inactive).
In the case of `Cc1ccc(-n2nc3cc(C)c(NC(=O)c4cccnc4)cc3n2)cc1`, the binding (percent of control) is reported as 78.3% (active).
In the case of `O=C(NCC(F)(F)F)c1ccc(S(=O)(=O)NCCc2ccc3c(c2)OCCO3)cc1`, the binding (percent of control) is reported as 97.1% (inactive).
For `Cc1cccc(NC(=O)CSCC(=O)Nc2nnc(C3CC3)s2)c1`, the binding (percent of control) was 105% (inactive).
In the case of `S=c1[nH]nc(-c2cc(-c3ccccc3)n[nH]2)n1/N=C/c1c2ccccc2cc2ccccc12`, the binding (percent of control) is reported as 82.6% (active).
For `C[C@@H]1CN([C@@H](C)CO)C(=O)c2c(c3ccccc3n2C)-c2ccccc2CO[C@H]1CN(C)C(=O)C1CC1`, the binding (percent of control) was 101% (inactive).
In the case of `CC(=O)Nc1ccc(NC(=O)CSc2ncnc3c2cnn3Cc2ccccc2)cc1`, the binding (percent of control) is reported as 76.2% (active).
In the case of `COc1cccc(/C=N/Nc2ccc(Cl)nn2)c1`, the binding (percent of control) is reported as 98.6% (inactive).
In the case of `C=CCn1c2ccccc2c2nnc(SC(CC)C(=O)Nc3nc(C)c(C(=O)OCC)s3)nc21` (stereo not given), the binding (percent of control) is reported as 93.3% (inactive).
For `CC1(C)CN(Cc2cccnc2)C(=O)[C@H]1CC(=O)Nc1ccc(Br)cc1`, the binding (percent of control) was 96.8% (inactive).
In the case of `CCCCN1C(=O)C(CC(=O)NC(c2ccccc2)c2ccccc2)CC(C(=O)N2CCOCC2)=C1C` (stereo not given), the binding (percent of control) is reported as 102% (inactive).
`Cc1cnc(C(=O)OCC(=O)Nc2ccc(Cl)cc2Cl)cn1` was tested, and the binding (percent of control) was 113% (inactive).
`CCN(CC)C(=O)C1=C(C)N(Cc2ccc(F)cc2)C(=O)C(CC(=O)NC2CCCC2)C1` (stereo not given) was tested, and the binding (percent of control) was 109% (inactive).
`CNC(=O)C1CN(C(=O)c2cccc(S(=O)(=O)N3CCc4ccccc43)c2)c2ccccc2O1` (stereo not given) was tested, and the binding (percent of control) was 103% (inactive).
In the case of `CC1(C2CC2)NC(=O)N(CC(=O)N2CCN(c3ccccc3F)CC2)C1=O` (stereo not given), the binding (percent of control) is reported as 101% (inactive).
For `COc1ccc(CCC(=O)N2CCN(S(=O)(=O)c3ccc(OC)cc3)CC2)cc1`, the binding (percent of control) was 96.6% (inactive).
With `COc1cccc(NC(=O)CN(C)C(=O)c2cc(Cl)nc3ccccc23)c1` the binding (percent of control) was 80.8% (active).
`COc1cc(/C=N\NC(=O)c2nonc2N)c(OC)cc1Br` was tested, and the binding (percent of control) was 89.4% (inactive).
With `O=C1Nc2ccc(Br)cc2/C1=N/N=C/C1=C(N2CCOCC2)C(=C\c2ccccc2)/CC1` the binding (percent of control) was 38.1% (active).
`COc1cc(-c2nnn(CC(=O)NCc3ccccc3)n2)cc(OC)c1OC` was tested, and the binding (percent of control) was 89.3% (inactive).
In the case of `O=C(CC(CC(=O)c1ccccc1)c1ccco1)c1ccccc1`, the binding (percent of control) is reported as 99.4% (inactive).
With `Cc1ccc(NC(=O)c2cc3ccccc3o2)cc1` the binding (percent of control) was 110% (inactive).
`COc1cc(NC(=O)C2=C(C)OCCS2)c(Cl)cc1C(=O)NCCCN1CCCC(C)C1` (stereo not given) was tested, and the binding (percent of control) was 105% (inactive).
With `COC(=O)c1ccc(/C=N/NC(=O)C(=O)N2CCCCCC2)cc1` the binding (percent of control) was 102% (inactive).
In the case of `C[C@H]1Cn2cnc(C(=O)N[C@@H](Cc3c[nH]c4ccccc34)C(=O)OC(C)(C)C)c2C(=O)N1`, the binding (percent of control) is reported as 98.2% (inactive).
`Cc1cc(C)c2cc(C#N)c(N3CCNCC3)nc2c1` was tested, and the binding (percent of control) was 105% (inactive).
`CCCC(C(=O)N1CCOCC1)N1C(=O)C2C3C=CC(C3)C2C1=O` (stereo not given) was tested, and the binding (percent of control) was -12.4% (active).
`Cc1ccccc1C#CC1=CC(=O)CC(C)(C)C1` was tested, and the binding (percent of control) was 97.5% (inactive).
For `C[C@H]1NS(=O)(=O)c2cc(Cl)ccc2O[C@@H]1c1ccccc1`, the binding (percent of control) was 98.4% (inactive).
In the case of `O=C(c1cc(-c2ccccc2O)on1)N1CCCC1`, the binding (percent of control) is reported as 105% (inactive).
With `NC(=O)c1c(NC(=O)c2ccccc2)sc2c1CCCC2` the binding (percent of control) was 63.6% (active).
For `CN(C)C(CNC(=O)c1cc(Br)c(Br)s1)c1ccco1` (stereo not given), the binding (percent of control) was 99.7% (inactive).
For `O=C(C1=C(O)C(=O)N(Cc2ccccc2)C1c1ccco1)c1ccco1` (stereo not given), the binding (percent of control) was 108% (inactive).
In the case of `Cc1cccc(NC(=O)c2sc3nc(N4CCOCC4)c4c(c3c2N)CCCC4)c1`, the binding (percent of control) is reported as 94.3% (inactive).
In the case of `O=C(CSc1ncn[nH]1)Nc1nc2c(F)c(F)c(F)cc2s1`, the binding (percent of control) is reported as 94% (inactive).
With `COc1ccc(C(CNC(=O)CSc2ccccc2)N2CCOCC2)cc1` (stereo not given) the binding (percent of control) was 100% (inactive).
For `Cc1ccc(C(=O)N[C@H](C(=O)N2CCN(c3ncccn3)CC2)C(C)C)cc1`, the binding (percent of control) was 96.6% (inactive).
In the case of `CN(C)c1cc[n+](Cc2ccccc2)cc1`, the binding (percent of control) is reported as 99.9% (inactive).
`COc1ccc(C(=O)CCC(=O)Nc2ccc(Cl)cc2)cc1` was tested, and the binding (percent of control) was 102% (inactive).
For `CCc1noc(C)c1C(=O)OCC(=O)c1ccc(NC(=O)CC(C)C)cc1`, the binding (percent of control) was 106% (inactive).
For `COc1ccc(N2C(=O)CC(N3CCC(C(N)=O)CC3)C2=O)cc1` (stereo not given), the binding (percent of control) was 97.6% (inactive).
With `O=C(c1cc(-c2ccc(F)cc2)on1)N1CCN(c2ccc(F)cc2)CC1` the binding (percent of control) was 91% (inactive).
`O=S(=O)(c1ccc(-c2ccccc2)cc1)N1CCCC1` was tested, and the binding (percent of control) was 95.9% (inactive).
In the case of `Cc1ccc(NC(=O)Cn2c(C)csc2=O)cc1`, the binding (percent of control) is reported as 92.9% (inactive).
`O=C(C1=C(O)C(=O)N(Cc2ccccc2)C1c1cccnc1)c1ccco1` (stereo not given) was tested, and the binding (percent of control) was 64.8% (active).
In the case of `COc1cccc(NC(=O)CN(C)C(=O)c2ccccc2CCc2ccccc2)c1`, the binding (percent of control) is reported as 108% (inactive).
In the case of `C(=N\N1CCN(c2ccccn2)CC1)/C1=C(N2CCOCC2)C(=C/c2ccccc2)/CC1`, the binding (percent of control) is reported as 109% (inactive).
For `CC(C)c1cc(C(=O)N(C)C2CCCN(Cc3ccccc3F)C2)n(C)n1` (stereo not given), the binding (percent of control) was 96.7% (inactive).
